High-throughput results: PubChem, National Center for Advancing Translational Sciences (NCATS)
Most compounds without a hit are left out; they make up all but 19% or so of the library.
ELG1 DNA repair: blocks ELG1-dependent DNA repair in HEK293T cells | HEK293T ELG1-luciferase reporter, luminescence, 16 h; DNA damage induced by 5-fluorouridine | hit rate 2.3% among 330,000 | AID 504467 | Potency, µM (titrated, usually from 46.1 µM), for the others: at the top dose activity change, negative = inhibition, most hits filed as inhibitors; note: potency is the fitted concentration of half-maximal effect; nearly all actives have a fitted effect of over 55% in size
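5-Fluorouridine DNA damage + compound/DMSO, 2,000 cells/well, 16 h, 37 °C/5% CO2. ONE-Glo, 30 min RT, luminescence. Readout = decrease in reporter signal.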
DT40 TDP1 CPT: DT40-hTDP1 cell growth loss with CPT | Potency, µM (series often up to 46.2 µM), without a hit: at the top dose activity change, negative = growth inhibition, usual class: inhibitors | hit rate 12% among 420,000 | chicken DT40 Tdp1-/-;hTDP1 cells + 20 nM CPT, ATP luminescence, 48 h; note: potency is the fitted concentration of half-maximal effect; nearly all actives have a fitted effect of over 55% in size
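Cell growth measured by CellTiter-Glo luminescence after a minimum 48 h, 37 C compound exposure with 20 nM CPT in Tdp1-knockout DT40 cells stably expressing hTDP1, seeded 400/well; qHTS titration format.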
Giardia killer: kills Giardia lamblia. Giardia lamblia trophozoite viability. activity change, % at 7.66 µM, hits read low. hit rate 0.15% among 340,000. AID 540267; in the data active = activity change below about -80%; inconclusive = between about -30% and that limit;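 note: parasites exposed to compound for two days anaerobically before the ATP read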
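Anaerobic 48 hrs incubation at 37 deg C of 100 trophozoites/well with test compounds; ATPLite 1-Step luminescence, 15-30 min RT, reports cellular ATP as viability.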
IL-1B inflam inh: inhibitors of inflammasome signaling (IL-1 beta secretion) | THP-1 LPS/ATP IL-1B secretion, AlphaLISA, 16 h; hits give low values | activity change, % at 57.5 µM | hit rate 4.7% among 360,000 | AID 743279; in the data active = activity change below about -50%; inconclusive = mostly about -30% to -49%
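Secreted IL-1B measured by AlphaLISA bead assay after 16 h compound exposure of THP-1 cells; compounds (final up to 57.5 uM) added 1 h before LPS (250 ng/mL) and ATP (1.25 mM) stimulation; lower signal means less secretion.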
TDP1 block: TDP1 (human) enzyme inhibition; Q9NUW8; recombinant TDP1, AlphaScreen DNA substrate cleavage; Potency, µM (highest dose often 130 µM), inactives show at the highest dose activity change, negative = inhibition, most hits filed as inhibitors; hit rate 0.28% among 350,000; note: potency is the fitted concentration of half-maximal effect; nearly all actives have a fitted effect of over 40% in size
Target sequence (Q9NUW8 whole entry, looked up): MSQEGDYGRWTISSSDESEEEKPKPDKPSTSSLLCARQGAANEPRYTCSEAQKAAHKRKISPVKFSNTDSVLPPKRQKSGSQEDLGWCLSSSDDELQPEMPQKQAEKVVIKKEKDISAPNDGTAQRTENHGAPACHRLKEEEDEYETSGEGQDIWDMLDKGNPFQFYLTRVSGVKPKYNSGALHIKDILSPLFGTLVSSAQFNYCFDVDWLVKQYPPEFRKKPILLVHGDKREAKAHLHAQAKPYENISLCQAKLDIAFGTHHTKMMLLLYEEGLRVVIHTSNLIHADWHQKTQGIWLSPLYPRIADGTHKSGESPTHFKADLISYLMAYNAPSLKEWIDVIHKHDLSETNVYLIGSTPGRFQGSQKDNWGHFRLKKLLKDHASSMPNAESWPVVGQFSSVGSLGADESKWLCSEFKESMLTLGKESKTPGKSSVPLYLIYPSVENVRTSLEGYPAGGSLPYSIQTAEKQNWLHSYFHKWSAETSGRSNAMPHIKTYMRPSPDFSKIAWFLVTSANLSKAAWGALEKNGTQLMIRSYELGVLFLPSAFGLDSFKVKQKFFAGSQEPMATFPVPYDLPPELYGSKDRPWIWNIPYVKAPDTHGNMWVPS
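Enzyme-compound mixtures sat 15 min at room temperature, followed by a 5 min reaction with 15 nM final substrate and 10 min with AlphaScreen beads. Recombinant human Tdp1 was used at 1 nM final.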
DT40 TDP1 no CPT: qHTS for Inhibitors of human tyrosyl-DNA phosphodiesterase 1 (TDP1): qHTS in cells in absence of CPT; DT40 Tdp1-/- hTDP1 cells, no CPT, ATP luminescence, 48 h; Potency, µM (titrated, usually from 46.2 µM), without a hit: top-dose activity change, negative = growth inhibition, hits mostly inhibitors; hit rate 15% among 420,000; AID 686978, 2013; note: potency is the fitted concentration of half-maximal effect; nearly all actives have a fitted effect of over 55% in size
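Stably hTDP1-transfected Tdp1-null chicken DT40 cells were treated with library compounds minus camptothecin and grown for at least 48 hr at 37 °C, after which cellular ATP was quantified by luminescence.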
* hit, by the source's call; [ ] = remark or other dose. Unless noted, calls come from the whole dose curve; as a rule, active = well fitted curve in the direction sought with a large enough effect; inconclusive = small, poorly fitted or top-dose-only effect, or another doubt; inactive = no such curve, though single readings can be large; an effect the other way counts as inactive or inconclusive. % is set by controls: 0 for no effect and ±100 for the full control effect.

`Cc1cccc(S(=O)(=O)N(CC(=O)Nc2ccccc2C)Cc2ccco2)c1` gave ELG1 DNA repair -11%, DT40 TDP1 CPT -25%, Giardia killer 17, IL-1B inflam inh -9, TDP1 block 4% and DT40 TDP1 no CPT -21%.
CCOC(=O)N1CCN(C(=O)Cn2ncc3c2-c2ccccc2OC3)CC1 was read as ELG1 DNA repair 7%, DT40 TDP1 CPT inconclusive, Giardia killer 0, IL-1B inflam inh -20, TDP1 block 7% and DT40 TDP1 no CPT -12%.
O=C(NCC(=O)N1CCN(C(=O)c2ccccc2)CC1)c1ccccc1 was read as ELG1 DNA repair inconclusive, DT40 TDP1 CPT 1%, Giardia killer 2, IL-1B inflam inh 0, TDP1 block 1% and DT40 TDP1 no CPT -17%.
Screening Cc1cc(C)c(S(=O)(=O)c2ccccc2)c(N2CCOCC2)n1 returned ELG1 DNA repair 17%, DT40 TDP1 CPT -15%, Giardia killer -12, IL-1B inflam inh 48, TDP1 block 3% and DT40 TDP1 no CPT -19%.
CC(=O)Nc1ccc(CN2CCCC(CCC(=O)NCc3ccccc3F)C2)cc1 (stereo unspecified) was read as ELG1 DNA repair 15%, DT40 TDP1 CPT 5%, Giardia killer 17, IL-1B inflam inh -14, TDP1 block 2% and DT40 TDP1 no CPT 2%.
`CC(C)c1ccccc1NC(=O)C(Cc1c[nH]c2ccccc12)NC(=O)OC(C)(C)C` (stereo unspecified) gave DT40 TDP1 CPT 18µM* and DT40 TDP1 no CPT inconclusive.
Cc1ccc(S(=O)(=O)Oc2ccccc2/C=N/Nc2ccc(C(=O)O)cc2)cc1 was read as ELG1 DNA repair inconclusive, DT40 TDP1 CPT -29%, Giardia killer 3, IL-1B inflam inh 54, TDP1 block 7% and DT40 TDP1 no CPT -16%.
`CCCCCc1cc(=O)oc2c(C(CCN3CCCC3)c3ccc4c(c3)OCO4)c(OC)cc(OC)c12` (stereo unspecified) gave Giardia killer -1 and TDP1 block 20%.
`O=C(N1CCC(n2nc(-c3ccccc3)oc2=O)CC1)C1(c2ccc(Cl)cc2)CC1` gave ELG1 DNA repair inconclusive, DT40 TDP1 CPT inconclusive, Giardia killer -19, IL-1B inflam inh -12, TDP1 block 2% and DT40 TDP1 no CPT inconclusive.
COc1ccc(OC)c(NC(=O)COCc2cc(-c3ccc(F)cc3)on2)c1 was read as DT40 TDP1 CPT 18µM*, TDP1 block 5% and DT40 TDP1 no CPT inconclusive.
`C=C(C)CN(CC)C(=O)CC1C(=O)NCCN1C` (stereo unspecified) gave ELG1 DNA repair 19%, DT40 TDP1 CPT 10%, Giardia killer 12, IL-1B inflam inh 6, TDP1 block -2% and DT40 TDP1 no CPT -2%.
`Oc1ccc(Nc2nc(-c3cccnc3)cs2)cc1` gave ELG1 DNA repair inconclusive, DT40 TDP1 CPT 21µM*, Giardia killer -28, IL-1B inflam inh inconclusive and DT40 TDP1 no CPT 23µM*.
COc1cc(C(=O)Nc2nc(-c3ccc(F)cc3)cs2)ccc1OCC(=O)N1CCOCC1 was read as ELG1 DNA repair inconclusive, DT40 TDP1 CPT 18µM*, Giardia killer 5, IL-1B inflam inh inconclusive, TDP1 block 0% and DT40 TDP1 no CPT 12µM*.
Screening O=C(Nc1nonc1-c1ccc(Br)cc1)c1ccco1 returned DT40 TDP1 CPT -20%, TDP1 block 0% and DT40 TDP1 no CPT -22%.
For COc1ccc(CCNC(=O)C2CC3Cn4c(nc5cc6ccccc6cc54)C3N2C)cc1 (stereo unspecified) the results were ELG1 DNA repair 3%, DT40 TDP1 CPT 15µM*, Giardia killer -5, IL-1B inflam inh -12, TDP1 block 0% and DT40 TDP1 no CPT 21µM*.
CCNC(=O)C1(C)CCN1CCS(=O)(=O)c1ccc(C)cc1 (stereo unspecified) was read as DT40 TDP1 CPT -8%, IL-1B inflam inh 10 and DT40 TDP1 no CPT -3%.
